# PubChem BioAssay (EPA / NIEHS)
# Results filed as inconclusive are left out. Calls of active or inactive are those of the source. Rule for the calls, unless noted: active = hit-call score of the fitted dose curve at least 0.9, where 1 is the maximum; inconclusive = response in the unintended direction; inactive = score below 0.9.
# Legend:
# DIO3 (gene 1735) = experiment: CCTE_GLTED_hDIO3: CCTE's human Deiodinase 3 (DIO3) Inhibition Assay, Great Lakes Toxicology and Ecology Division (GLTED) Lab (AID 2284055);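 note: potency is for inhibition seen as loss of released iodide signal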
# Method in brief: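 Steps: incubate adenovirus-produced hDIO3 with chemical for 3 hours; detect freed iodide via cerium-arsenic Sandell-Kolthoff colorimetry; compare with DMSO baseline.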
# [1] = CCTE_Shafer_MEA_acute_LDH: CCTE's Lactate Dehydrogenase Assay for Cytotoxicity in the Neural Acute Assay, Shafer Lab (AID 2284086);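 note: active means LDH release rises above DMSO vehicle level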
# Method in brief: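 Cytotoxicity readout: spectrophotometric LDH activity in supernatant of rat primary cortical neurons, post-plating day 13 or 15, sampled after 40 min compound exposure; signal gain relative to DMSO baseline.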
# [2] = CCTE_Shafer_MEA_acute_AB: CCTE's Alamar Blue Assay for Cytotoxicity in the Neural Acute Assay, Shafer Lab (AID 2284069);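 note: active compounds lower the viability signal compared with DMSO wells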
# Method in brief: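 Primary rat cortical neurons on MEA plates, exposed acutely after baseline recording on day 13 or 15 post-plating. Viability by CellTiter Blue resazurin reduction (1:6 reagent dilution), fluorescence 544/590 nm; loss of signal versus DMSO.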
# [3] = CCTE_Shafer_MEA_dev_per_network_spike_spike_number_mean: CCTE's Neural Network Formation Assay for Mean Number of Spikes in a Network Spike, Shafer Lab (AID 2284053; active = hit-call score of the fitted dose curve at least 0.9, where 1 is the maximum; inactive = score below 0.9)
# Method in brief: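 Primary rat cortical neurons on 48-well, 16-electrode MEA plates were exposed from plating to DIV 12, with dosing renewed on DIV 5 and 9. Spikes per network spike (0.05 s peak window) were recorded on DIV 5, 7, 9 and 12 and collapsed as trapezoidal AUC versus DMSO.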
# [4] = CCTE_Shafer_MEA_dev_per_network_spike_spike_percent: CCTE's Neural Network Formation Assay for Percent of Spikes in a Network Spike, Shafer Lab (AID 2284054; active = hit-call score of the fitted dose curve at least 0.9, where 1 is the maximum; inactive = score below 0.9)
# Method in brief: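 Developing networks of rat cortical neurons are dosed at day 0 and recorded extracellularly four times up to day 12. The endpoint is the area under the curve of percent spikes in network spikes, fitted in the negative direction relative to DMSO.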
# [5] = CCTE_Shafer_MEA_dev_LDH: CCTE's Lactate Dehydrogenase Assay for Cytotoxicity in the Neural Network Formation Assay, Shafer Lab (AID 2284068);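 note: exposure for twelve days from plating with re-dosing on DIV 5 and 9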
# Method in brief: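 Primary rat cortical neurons were plated on PEI/laminin MEA plates and exposed from day 0 for twelve days, with compound renewed at DIV 5 and 9. Cytotoxicity was determined by spectrophotometric LDH assay relative to DMSO.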
# [6] = CCTE_Shafer_MEA_dev_AB: CCTE's Alamar Blue Assay for Cytotoxicity in the Neural Network Formation Assay, Shafer Lab (AID 2284083);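 note: twelve days of exposure from plating with re-dosing on DIV 5 and 9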
# Method in brief: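 Primary rat cortical neurons on PEI-coated 48-well MEA plates, 1.5 x 10^5 cells/well in laminin drop; compound exposure from day 0 of plating for twelve days, renewed at medium changes on DIV 5 and 9. Viability read as resazurin reduction by fluorescence, relative to DMSO.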
# [7] = CCTE_Shafer_MEA_dev_mutual_information_norm: CCTE's Neural Network Formation Assay for Mutual Information Normalization, Shafer Lab (AID 2284091; active = hit-call score of the fitted dose curve at least 0.9, where 1 is the maximum; inactive = score below 0.9;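 for AC50: mutual information between electrodes summarised as area under curve across four recording days; potency is for a decrease in mutual information relative to DMSO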)
# Method in brief: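 Exposure of primary rat cortical neurons began at plating and ran to DIV 12, with full media and treatment renewal after DIV 5 and 9 recordings. Mutual information AUC (DIV 5–12) was analysed for loss versus DMSO.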
# [8] = CCTE_Shafer_MEA_dev_correlation_coefficient_mean: CCTE's Neural Network Formation Assay for Mean Correlation Coefficient, Shafer Lab (AID 2284093; active = hit-call score of the fitted dose curve at least 0.9, where 1 is the maximum; inactive = score below 0.9;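 for AC50: well mean pairwise spike train correlation integrated as AUC over recording days 5 to 12; potency fitted for loss of correlation relative to DMSO vehicle wells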)
# Method in brief: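 Spontaneous activity recorded on days 5, 7, 9 and 12 post-plating; pairwise spike correlations are averaged across active electrodes and collapsed to an area-under-curve. Rat cortical cultures are dosed from plating through 12 days, with compound renewed at media changes.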
# [9] = IUF_NPC1b_proliferation_BrdU_72hr: Leibniz Research Institute for Environmental Medicine (IUF) 72-hour Neural Progenitor Cell Bromodeoxyuridine (BrdU) Proliferation Assay (NPC1b) (AID 2284207; active = hit-call score of the fitted dose curve at least 0.9, where 1 is the maximum; inactive = score below 0.9)
# Method in brief: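 Neural progenitor spheres of human fetal origin are treated for three days; BrdU added for the last 16 h is quantified by luminescence ELISA, with DMSO as baseline and EGF/FGF omission as positive control.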
# [10] = IUF_NPC1a_proliferation_area_72hr: Leibniz Research Institute for Environmental Medicine (IUF) 72-hour Neural Progenitor Cell Proliferation Area Assay (NPC1a) (AID 2284208; active = hit-call score of the fitted dose curve at least 0.9, where 1 is the maximum; inactive = score below 0.9)
# Method in brief: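 Single 0.25–0.35 mm human fetal neural progenitor spheres in proliferation medium with EGF and FGF, exposed 72 h from plating without renewal at 37C, pH 7.2-7.6. Sphere area growth measured by automated phase-contrast imaging, relative to DMSO.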
# [11] = IUF_NPC1_viability_72hr: Viability Assessment at 72 hours in the Leibniz Research Institute for Environmental Medicine (IUF) Neural Progenitor Cell Proliferation Assay (NPC1) (AID 2284209; active = hit-call score of the fitted dose curve at least 0.9, where 1 is the maximum; inactive = score below 0.9)
# Method in brief: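 Three-day continuous exposure of human neural progenitor spheres under EGF/FGF-driven proliferation; cell viability scored by alamar blue signal versus DMSO.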
# [12] = CCTE_Mundy_HCI_Cortical_Synap_Neur_Matur_NeuriteSpotCountPerNeuriteLength: CCTE's Synaptogenesis and Neurite Maturation Assay in rat cortical cells for Neurite Spot Count per Neurite Length, Mundy Lab (AID 2284210; active = hit-call score of the fitted dose curve at least 0.9, where 1 is the maximum; inactive = score below 0.9)
# Method in brief: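 Neurite-associated synapse density (synaptophysin puncta per unit neurite length) is measured by fluorescence high-content imaging in rat cortical cultures treated from DIV 7 and fixed at DIV 12, with DMSO as negative control.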
# [13] = CCTE_Mundy_HCI_Cortical_Synap_Neur_Matur_BPCount: CCTE's Synaptogenesis and Neurite Maturation Assay in rat cortical cells for Branch Point Count, Mundy Lab (AID 2284211; active = hit-call score of the fitted dose curve at least 0.9, where 1 is the maximum; inactive = score below 0.9)
# Method in brief: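 In this multiplexed morphology assay, cortical cells from rat receive chemicals at DIV 7 and are fixed at DIV 12, then immunostained and imaged; branch points are counted, with DMSO as baseline.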
# [14] = CCTE_Mundy_HCI_Cortical_NOG_NeuriteCount: CCTE's Neurite Outgrowth Assay in rat cortical cells for Neurite Count, Mundy Lab (AID 2284212; active = hit-call score of the fitted dose curve at least 0.9, where 1 is the maximum; inactive = score below 0.9;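 note: cells fixed about two days after chemical exposure began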)
# Method in brief: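 Rat cortical primary cells; compound added 2 h post-plating, 1/10 dilution of working solution. Anti-betaIII-tubulin/AF488 ICC; ArrayScan neurite count vs DMSO.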
# [15] = CCTE_Mundy_HCI_Cortical_NOG_NeuriteLength: CCTE's Neurite Outgrowth Assay in rat cortical cells for Neurite Length, Mundy Lab (AID 2284213; active = hit-call score of the fitted dose curve at least 0.9, where 1 is the maximum; inactive = score below 0.9)
# Method in brief: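 First, rat primary cortical cells were plated and, 2 h later, given test chemical as a 1/10 dilution. Finally, βIII-tubulin immunostaining enabled automated imaging of neurite length.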
# [16] = CCTE_Mundy_HCI_Cortical_Synap_Neur_Matur_NeuriteLength: CCTE's Synaptogenesis and Neurite Maturation Assay in rat cortical cells for Neurite Length, Mundy Lab (AID 2284214; active = hit-call score of the fitted dose curve at least 0.9, where 1 is the maximum; inactive = score below 0.9)
# Method in brief: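 DMSO-normalised neurite length, from high-content imaging of anti-MAP2-stained rat cortical cells fixed at DIV 12. Glia were suppressed with AraC (DIV 5) before chemical exposure from DIV 7.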
# [17] = CCTE_Mundy_HCI_Cortical_Synap_Neur_Matur_NeuriteSpotCountPerNeuron: CCTE's Synaptogenesis and Neurite Maturation Assay in rat cortical cells for Neurite Spot Count per Neuron Count, Mundy Lab (AID 2284215; active = hit-call score of the fitted dose curve at least 0.9, where 1 is the maximum; inactive = score below 0.9)
# Method in brief: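 Rat primary cortical cultures given AraC at DIV 5, dosed from DIV 7 to DIV 12 with media change. Fixed, stained for MAP2, synaptophysin and Hoechst; neurite-associated synaptophysin puncta per neuron quantified by high-content imaging versus DMSO.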
# [18] = CCTE_Mundy_HCI_Cortical_Synap_Neur_Matur_SynapseCount: CCTE's Synaptogenesis and Neurite Maturation Assay in rat cortical cells for Synapse Count, Mundy Lab (AID 2284218; active = hit-call score of the fitted dose curve at least 0.9, where 1 is the maximum; inactive = score below 0.9)
# Method in brief: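 Endpoint: synapses/neuron by HCI (synaptophysin puncta on MAP2-labelled neurites, Hoechst nuclei). Rat primary cortical cells, AraC DIV 5, dosed DIV 7, fixed DIV 12; DMSO negative control.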
# [19] = TAMU_PeakParms_SingleDonor1434_Chronotropy: Texas A&M University (TAMU) 1.5-hr Human Induced Pluripotent Stem Cell (iPSC)-derived Cardiomyocytes Calcium (Ca+2) Flux Assay for Cardiotoxicity: Chronotropy (changes in peak frequency) (AID 2284217; active = hit-call score of the fitted dose curve at least 0.9, where 1 is the maximum; inactive = score below 0.9); conditions: actives raise or lower the signal
# Method in brief: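 iPSC-derived cardiomyocytes (single donor 1434) dosed at 0.2, 1, 10 and 100 uM in 0.5% DMSO for 1.5 h at 37C; Ca2+ dye fluorescence gave average beat frequency. Zero-beat points removed; bidirectional fit versus DMSO, POD as EC05.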
smiles,measurement,setting,value
CCCCCCCCCCCCCC(=O)O,AC50,DIO3 (gene 1735),156 µM (active)
C=CCOC(=O)CCC1CCCCC1,outcome,[1],inactive
CC(=O)OCCC(C)CC(C)(C)C (stereo not drawn),outcome,[1],inactive
COc1cc(C=O)ccc1OC(=O)C(C)C,outcome,[1],inactive
CCC(=O)/C=C/C1C(C)=CCCC1(C)C (stereo not drawn),AC50,DIO3 (gene 1735),56.6 µM (active)
C=C[Si](OCC)(OCC)OCC,outcome,[2],inactive
same,outcome,[1],inactive
NCCNCCN,outcome,[2],inactive
same,outcome,[1],inactive
CCC(=O)OCc1ccccc1,outcome,[1],inactive
CCCCCCCCCCCCCCCC(=O)OC[C@H](O)[C@H]1OC(=O)C(O)=C1O,AC50,DIO3 (gene 1735),4.09 µM (active)
CC(=O)[C@H]1CC[C@H]2[C@@H]3CC=C4C[C@@H](O)CC[C@]4(C)[C@H]3CC[C@]12C,outcome,[1],inactive
CCCCCCCCCCCCN,AC50,DIO3 (gene 1735),141 µM (active)
CC[Si](OC(C)=O)(OC(C)=O)OC(C)=O,outcome,[1],inactive
C[C@H]1C[C@@H]2[C@H]([C@@H](O)C[C@@]3(C)[C@H]2CC[C@]3(O)C(=O)CO)[C@@]2(C)C=CC(=O)C=C12,outcome,[2],inactive
same,outcome,[1],inactive
CN(C)C(=N)N=C(N)N,outcome,[3],inactive
same,outcome,[4],inactive
same,outcome,[5],inactive
same,outcome,[6],inactive
same,outcome,[1],inactive
same,outcome,[7],inactive
same,outcome,[8],inactive
same,outcome,[9],inactive
same,outcome,[10],inactive
same,outcome,[11],inactive
same,outcome,[12],inactive
same,AC50,[13],18.1 µM (active)
same,outcome,[14],inactive
same,outcome,[15],inactive
same,AC50,[16],18.1 µM (active)
same,outcome,[17],inactive
same,outcome,[18],inactive
Cc1cc(C2(c3cc(C)c(O)cc3C)OS(=O)(=O)c3ccccc32)c(C)cc1O,outcome,[2],inactive
same,outcome,[1],inactive
CC(C)=CCCC(C)=CCCC(C)=CCO,AC50,DIO3 (gene 1735),17.9 µM (active)
c1ccc2c(c1)c1cccc3ccc4cccc2c4c31,outcome,[3],inactive
same,outcome,[4],inactive
same,outcome,[5],inactive
same,outcome,[6],inactive
same,outcome,[7],inactive
same,outcome,[8],inactive
same,AC50,[19],9.92 µM (active)
N#Cc1ccc(CC(=NNC(=O)Nc2ccc(OC(F)(F)F)cc2)c2cccc(C(F)(F)F)c2)cc1,AC50,[3],1.08 µM (active)
same,outcome,[4],inactive
same,AC50,[5],15 µM (active)
same,outcome,[6],inactive
same,AC50,[7],0.672 µM (active)
same,AC50,[8],2.8 µM (active)
same,outcome,[9],inactive
same,outcome,[10],inactive
same,outcome,[11],inactive
same,outcome,[12],inactive
same,outcome,[13],inactive
same,outcome,[14],inactive
same,outcome,[15],inactive
same,outcome,[16],inactive
same,outcome,[17],inactive
same,outcome,[18],inactive
CC(C)(COC(=O)c1ccccc1)COC(=O)c1ccccc1,outcome,[2],inactive
same,outcome,[1],inactive
O=Nc1ccc(Nc2ccccc2)cc1,AC50,DIO3 (gene 1735),55.1 µM (active)
OC[C@H]1O[C@H](O[C@]2(CCl)O[C@H](CCl)[C@@H](O)[C@@H]2O)[C@H](O)[C@@H](O)[C@H]1Cl,outcome,[2],inactive
same,outcome,[1],inactive
CCCCCCCCC=O,outcome,[2],inactive
same,outcome,[1],inactive
O=C(Oc1ccccc1)c1ccc(O)cc1,AC50,DIO3 (gene 1735),52.9 µM (active)
OC1OC[C@@H](O)[C@H](O)[C@H]1O (stereo partly drawn),outcome,[1],inactive
